Measured values reported in the supplement of paper PMC8285479.
Where a name gives a salt, the structure may show the parent alone. ± gives the standard deviation of the averaged measurements. Whole data set: some 1,900 compounds, median “normalised cell viability (NPI; 0 = phenylarsine oxide control, 1 = DMSO control)” near 1, cut for the lowest 2% near 0.039. This excerpt belongs to a sample that is enriched for the lowest values.

Tested on: NCI-H1944
Test: normalised cell viability (NPI; 0 = phenylarsine oxide control, 1 = DMSO control) (fraction of DMSO control); NCI-H1944 is a non-small cell lung cancer line; higher = more viable cells (less compound toxicity)
Conditions: 6 days
[1] = glucocorticoid arm: hydrocortisone 2.75 uM co-treatment, compound 1 µM
[2] = glucocorticoid arm: hydrocortisone 2.75 uM co-treatment, compound 5 µM
[3] = glucocorticoid arm: hydrocortisone 2.75 uM pre-treated 2 days and continued, compound 1 µM
[4] = glucocorticoid arm: hydrocortisone 2.75 uM pre-treated 2 days and continued, compound 5 µM
[5] = glucocorticoid arm: vehicle, compound 1 µM
[6] = glucocorticoid arm: vehicle, compound 5 µM
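Further: CTB read-out in 384-well plates, triplicate wells, NPI normalised per plate against 1 µM phenylarsine oxide (0) and 0.1% DMSO (1) controls.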

SMILES | normalised cell viability [1] | normalised cell viability [2] | normalised cell viability [3] | normalised cell viability [4] | normalised cell viability [5] | normalised cell viability [6]
Cc1ccc(NC(=O)c2ccc(CN3CCN(C)CC3)cc2)cc1Nc1nccc(-c2cccnc2)n1 | 1.043 ± 0.0058 | 1.1 ± 0.032 | 1.04 ± 0.011 | 1.05 ± 0.01 | 0.9957 ± 0.004 | 1 ± 0.014
Cc1ccc(NC(=O)c2ccc(CN3CCN(C)CC3)cc2)cc1Nc1nccc(-c2cccnc2)n1 [Imatinib (Gleevec)] | 1.05 ± 0.017 | 1.14 ± 0.015 | 1.037 ± 0.0058 | 1.1 ± 0.01 | 1.01 ± 0.015 | 1.033 ± 0.0058
Nc1ccccc1NC(=O)c1ccc(CNc2nccc(-c3cccnc3)n2)cc1 [Mocetinostat (MGCD0103)] | 1.033 ± 0.0058 | 0.00494 ± 0.0024 | 1.02 ± 0.02 | 0.0153 ± 0.0051 | 0.585 ± 0.02 | 0.00194 ± 0.00024
Nc1ccccc1NC(=O)c1ccc(CNC(=O)OCc2cccnc2)cc1 [Entinostat] | 0.925 ± 0.019 | 0.0313 ± 0.0074 | 0.962 ± 0.013 | 0.0766 ± 0.011 | 0.348 ± 0.03 | 0.00136 ± 0.00059
COc1cc2c(cc1OC)[C@@H](c1ccccc1)CN(C)CC2 | 0.9913 ± 0.006 | 1.023 ± 0.0058 | 1.02 ± 0.011 | 1.01 ± 0.019 | 0.9883 ± 0.0015 | 0.9863 ± 0.0055
Nc1nc(N)c(N=O)c(OCC2CCCCC2)n1 | 1.02 ± 0.011 | 1.05 ± 0.017 | 1.037 ± 0.0058 | 1.023 ± 0.0058 | 1 | 0.978 ± 0.019
Clc1ccc(C2(c3ccc(-c4cn[nH]c4)cc3)CCNCC2)cc1 | 0.968 ± 0.012 | 0.9977 ± 0.0021 | 0.975 ± 0.011 | 1.006 ± 0.0075 | 0.9947 ± 0.0051 | 0.939 ± 0.015
CC(C)NCC(O)c1ccc(O)c(O)c1 (racemic) [(±)-Isoproterenol hydrochloride] | 1.01 ± 0.011 | 1.03 ± 0.042 | 1.01 | 1.04 ± 0.064 | 0.99967 ± 0.00058 | 1.02 ± 0.021
N[C@@H](CCCC(=O)O)C(=O)O [L-2-aminoadipic acid] | 0.9947 ± 0.0055 | 0.991 ± 0.015 | 0.997 ± 0.013 | 0.97 ± 0.018 | 0.979 ± 0.014 | 0.9823 ± 0.0067
O=C(NC1CCNCC1)c1n[nH]cc1NC(=O)c1c(Cl)cccc1Cl | 0.225 ± 0.03 | 0.0298 ± 0.0013 | 0.349 ± 0.039 | 0.149 ± 0.015 | 0.0396 ± 0.029 | 0.0072 ± 0.00086
NC(=O)Nc1cc(-c2cccc(F)c2)sc1C(=O)N[C@H]1CCCNC1 | 0.65 ± 0.013 | 0.45 ± 0.024 | 0.93 ± 0.021 | 0.7733 ± 0.0071 | 0.338 ± 0.012 | 0.158 ± 0.015
CN1CCCN(C(=O)c2cccc(-c3ccc(/C=C4/C(=O)Nc5ccc(Cl)cc54)o3)c2)CC1 | 0.717 ± 0.032 | 0.214 ± 0.24 | 0.937 ± 0.021 | 0.887 ± 0.059 | 0.282 ± 0.017 | 0.00113 ± 0.00047
Cc1[nH]c(/C=C2\C(=O)Nc3ccc(S(=O)(=O)N(C)c4cccc(Cl)c4)cc32)c(C)c1C(=O)N1CCN(C)CC1 | 0.9913 ± 0.0072 | 0.986 ± 0.012 | 1.003 ± 0.0058 | 0.989 ± 0.014 | 0.969 ± 0.01 | 0.849 ± 0.036
CN1CCN(C(=O)c2cc3cc(Cl)ccc3[nH]2)CC1 | 1.027 ± 0.0058 | 1.023 ± 0.0058 | 1.013 ± 0.0058 | 1.03 ± 0.021 | 1.007 ± 0.0058 | 1.01 ± 0.01
NC1(Cc2ccc(Cl)cc2)CCN(c2ncnc3[nH]ccc23)CC1 | 0.901 ± 0.034 | 0.602 ± 0.08 | 0.934 ± 0.014 | 0.68 ± 0.045 | 0.9813 ± 0.0087 | 0.827 ± 0.068
CC1(C)CCC(NC(=O)[C@@H](N)CCC(=O)O)CC1 | 0.979 ± 0.013 | 0.975 ± 0.016 | 0.999 ± 0.011 | 0.982 ± 0.046 | 0.9703 ± 0.0085 | 0.985 ± 0.012
CC(C)(C(=O)O)c1ccc(C(O)CCCN2CCC(C(O)(c3ccccc3)c3ccccc3)CC2)cc1 (stereo not given) [Fexofenadine hydrochloride] | 1.006 ± 0.0069 | 1 ± 0.013 | 0.997 ± 0.013 | 0.99 ± 0.01 | 1.003 ± 0.0058 | 0.9967 ± 0.0035
CC(C)(C)c1ccc(C(O)CCCN2CCC(C(O)(c3ccccc3)c3ccccc3)CC2)cc1 (stereo not given) [Terfenadine] | 0.997 ± 0.0027 | 0.9833 ± 0.0051 | 1.03 ± 0.017 | 1.03 ± 0.017 | 0.9927 ± 0.006 | 0.0387 ± 0.043
CC(C)(C(=O)O)c1ccc(C(O)CCCN2CCC(C(O)(c3ccccc3)c3ccccc3)CC2)cc1 (stereo not given) [Fexofenadine HCl] | 1.03 ± 0.01 | 1.02 ± 0.021 | 1.037 ± 0.0058 | 1.05 ± 0.011 | 0.999 ± 0.011 | 0.998 ± 0.01
OC(CCN1CCCCC1)(c1ccccc1)C1CCCCC1 (racemic) [DL-Trihexyphenidyl hydrochloride] | 0.99967 ± 0.00058 | 0.998 ± 0.013 | 1.03 ± 0.021 | 1.02 ± 0.011 | 0.995 ± 0.007 | 1.001 ± 0.0085
COc1ccc2c3n(c(=NC(=O)c4cccnc4)nc2c1OC)CCN3 | 0.911 ± 0.004 | 0.628 ± 0.018 | 0.901 ± 0.012 | 0.663 ± 0.033 | 0.9907 ± 0.0049 | 0.85 ± 0.029
O=C(Nc1cccc(Nc2ncc(Br)c(NCCc3cnc[nH]3)n2)c1)N1CCCC1 | 0.955 ± 0.015 | 0.805 ± 0.016 | 0.939 ± 0.0062 | 0.859 ± 0.02 | 0.917 ± 0.0095 | 0.635 ± 0.029
CCCn1c(=O)c2[nH]c(-c3ccc(S(=O)(=O)O)cc3)nc2n(CCC)c1=O [1,3-Dipropyl-8-p-sulfophenylxanthine] | 0.9873 ± 0.0049 | 0.99 ± 0.01 | 0.994 ± 0.01 | 0.986 ± 0.034 | 0.996 ± 0.016 | 0.996 ± 0.0061
Cc1cc(N)c2ccccc2[n+]1CCCCCCCCCC[n+]1c(C)cc(N)c2ccccc21 [Dequalinium chloride hydrate] | 0.888 ± 0.026 | 0.0383 ± 0.0062 | 0.963 ± 0.016 | 0.0385 ± 0.0016 | 0.991 ± 0.013 | 0.00579 ± 0.0022
OC[C@H]1O[C@@H](n2cnc3c2N=CNC[C@H]3O)C[C@@H]1O [Pentostatin] | 1.02 ± 0.011 | 1.01 ± 0.022 | 1.03 ± 0.011 | 1.04 ± 0.01 | 1.013 ± 0.0058 | 1.01 ± 0.011
